# About 2,100 (0.66%) of roughly 320,000 compounds were called active. Inconclusive results (about 53%) are left out. This is one part of a sample in which actives are shown more often than they occur. The call rests on the fitted dose curve; in most records, active means well fitted inhibition curve with a large enough effect in the signal ratio, with a control signal flat (not every such curve was filed as active); inconclusive means small, poorly fitted or top-dose-only effect, or effect the other way, or a change in a side signal; inactive means flat fitted curve, though single readings scatter; the % refers to the signal ratio.
# Assay: qHTS Assay for Lipid Storage Modulators in Drosophila S3 Cells;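 on cell number change: cells counted by Cell Tracker Red CMTPX staining in the red channel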; on lipid storage change, negative = inhibition: on the % scale 0 is the no-effect control and ±100 the full control effect
# Settings: BODIPY lipid droplet fluorescence, 18-24 h, cells fed with added oleic acid; cell number change: measured here: cell count max response; series mostly up to 46.1 µM; lipid storage change, negative = inhibition: at the top concentration
# In short: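 Drosophila S3 cells loaded with oleic acid (400 uM, as added) and compounds at several concentrations; lipid droplets imaged by 488-nm laser-scanning cytometry, 500–530 nm intensity and object ratio to cell channel. Percent activity normalized to 20 uM Triacsin C.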
# Potency means the concentration at half of the fitted maximal effect.
Compound,"lipid storage change, negative = inhibition",cell number change [%],Potency,outcome
COc1cc(/C=C/C(=O)OCC(=O)c2c[nH]c3ccccc23)ccc1OC(F)F,–,-14.2,–,inactive
O=C(Nc1ccccc1NC(=O)c1ccco1)c1ccco1,5.64% (inactive),-11,–,–
O=C(NC1CCCCC1)N(CCN1CCCC1)Cc1cc2cc3c(cc2[nH]c1=O)OCCO3,–,–,–,inactive
COC(=O)c1cc(OC)c(OC)cc1NCC(=O)Nc1ccc(C)cc1,4.61% (inactive),-5.98,–,–
CCN1CCN(S(=O)(=O)Cc2ccccc2Cl)CC1,-13.1% (inactive),-8.44,–,–
O=C(Cc1ccccc1)NCC(=O)N/N=C/c1cccs1,–,–,–,inactive
O=C(COc1ccc([N+](=O)[O-])cc1)Nc1ccc(N2CCN(C(=O)c3ccco3)CC2)cc1,–,-6.49,2.06 µM (active),–
O=C(Nn1c(=O)[nH]c2ccsc2c1=O)c1ccccc1,-5.8% (inactive),-16.2,–,–
CCCCC(=O)NS(=O)(=O)c1ccc(N=NN2CCOCC2)cc1,–,-7.29,–,inactive
CCN1CCc2nc(NC(=O)C(c3ccccc3)c3ccccc3)sc2C1,–,-8.16,20.6 µM (active),–
COC(=O)CSc1n[nH]c(=S)s1,-3.44% (inactive),-9.98,–,–
Cc1nc(NC(=O)COC(=O)CCc2nc3ccccc3s2)c(Cl)cc1Cl,-1.19% (inactive),8.53,–,–
O=C(Cn1c2ccccc2c2nc3n(c(=O)c21)CCS3)N1CCCC1,–,-22.8,–,inactive
O=C(Nc1ccccn1)c1cc(-n2cnnc2)ccc1Cl,1.83% (inactive),-4.08,–,–
Cc1ccc(CNC(=O)C(N=C2NS(=O)(=O)c3ccccc32)C(C)C)cc1 (stereo not given),8% (inactive),10.7,–,–
COC(=O)c1ccccc1NC(=O)C1CCCO1 (stereo not given),5.7% (inactive),-0.0238,–,–
O=C(/C=C/c1ccc(F)cc1)NCc1cccs1,20.7% (inactive),12.4,–,–
CCCN1CCc2c(sc(NC(=O)c3ccc(S(=O)(=O)N(C)c4ccccc4)cc3)c2C(=O)NC)C1,–,-17.2,4.11 µM (active),–
O=C(CSc1nc2c(c(=O)n1-c1ccc(F)cc1)SCC2)N1CCCC1,-0.194% (inactive),-5.69,–,–
CC1CCN(CCCCOc2ccccc2F)CC1,0.309% (inactive),12.3,–,–

Compound,"lipid storage change, negative = inhibition",cell number change [%],Potency,outcome
COc1cc2c(cc1OC)CN(C(=O)Nc1ccccc1Cl)CC2,11.9% (inactive),-24.6,–,–
Cc1cccc(OCCC(=O)NNC(=O)c2ccoc2C)c1,5.46% (inactive),-9.1,–,–
CN1C(=O)/C(=C/c2cccc(Cl)c2)Sc2ccc(C(=O)N3CCCC3)cc21,-2.44% (inactive),–,–,–
Cc1cccc(C)c1NC(=O)CS(=O)CC(=O)NCC1OCCc2ccccc21 (stereo not given),-1.05% (inactive),9.92,–,–
O=C(O)c1ccc(-c2nc(-c3ccc(Cl)c(Cl)c3)cs2)cc1,8.4% (inactive),6.89,–,–
COC(=O)C(NC(=O)c1ccccc1C)(Nc1ncc(S(=O)(=O)c2ccc([N+](=O)[O-])cc2)s1)C(F)(F)F (stereo not given),-0.188% (inactive),-2.46,–,–
COc1ccc(C2CC(c3ccc4ccccc4c3OC(C)=O)=NN2C(=O)/C=C/c2ccccc2)cc1 (stereo not given),–,-4.95,6.51 µM (active),–
CCCCN(CC)C(=O)c1n[nH]c(=O)c2ccccc12,–,-6.59,29.1 µM (active),–
COc1ccc(Br)cc1C(=O)O,-3.81% (inactive),9.36,–,–
CCC(=O)Nc1ccc(NC(=O)CSc2nc3cc4c(cc3cc2C)CCC4)cc1,-12.2% (inactive),0.207,–,–
O=C(c1ccc(CS(=O)Cc2ccccc2Cl)o1)N1CCN(c2ccccn2)CC1 (stereo not given),–,–,–,inactive
CS(=O)(=O)N1CCC(C(=O)N2CCN(c3ccccc3F)CC2)CC1,-2.62% (inactive),9.98,–,–
Cc1ccc(C)c(OCCOCCN2CCOCC2)c1,–,3.66,7.31 µM (active),–
Cc1ccc(CSCCNS(=O)(=O)c2ccc([N+](=O)[O-])cc2)cc1,15.8% (inactive),–,–,–
O=C(NCCc1ccncc1)Nc1ccc(F)cc1,-6.04% (inactive),5.19,–,–
CC(=O)C(Sc1nnnn1-c1ccc(O)cc1)c1ccccc1 (stereo not given),5.34% (inactive),5.67,–,–
CCOC(=O)C1(CC2CC2)CCN(C(=O)c2cccnc2C)CC1,6.98% (inactive),26,–,–
Cc1onc(-c2ccccc2)c1-c1ccnn1C(=O)NC(C)C,–,15.2,–,inactive
COc1ccc(-n2c(C)ccc2-c2ccccc2)cn1,–,3.52,14.6 µM (active),–
CCCCNC(=O)CCn1c(=O)c2cccn2c2ccc(F)cc21,-5.76% (inactive),-8.11,–,–

Compound,"lipid storage change, negative = inhibition",cell number change [%],Potency,outcome
Cc1ccccc1N(CC(=O)NC1CCCC1)C(=O)c1csnn1,0.767% (inactive),-1.91,–,–
CCOC(=O)[C@H]1[C@H]2COc3ccc(Cl)cc3[C@@H]2N2C(=O)c3ccccc3NC(=O)[C@@]12C,15.3% (inactive),-17,–,–
CCCCc1ccc(NC(=S)NCCO)cc1,-23% (inactive),–,–,–
O=C(NCCNC(=O)c1ccccc1O)c1ccccc1O,–,-28.8,9.2 µM (active),–
CCOC(=O)CNC(=O)c1sc(NC(=O)c2ccccc2)nc1C,13.4% (inactive),-2.79,–,–
CCOC(=O)CSc1nc(C)cc(C)n1,–,4.86,23.1 µM (active),–
COc1ccc(-n2c(=S)[nH]c3cc(C(=O)Nc4ccc(OC)c(OC)c4)ccc3c2=O)cc1,-2.43% (inactive),1.06,–,–
O=C(Cn1cccc1C(=O)c1ccccc1)NCCc1ccccc1,–,–,–,inactive
CCCCOc1ccc(C(=O)N=c2sccn2C)cc1OC,–,-1.16,–,inactive
Cn1c(N2CCN(C(=O)Nc3ccc(F)cc3)CC2)nc2ccccc21,-3.7% (inactive),17.1,–,–
O=C(O)CSc1ncnc2nc[nH]c12,–,2.03,20.6 µM (active),–
COc1cccc(NC(=O)c2sc3nc4n(c(=O)c3c2C)CCC4)c1,–,-27.4,4.11 µM (active),–
CS(=O)(=O)N1CCN(c2ccc(C(=O)N3CCOCC3)cc2[N+](=O)[O-])CC1,0.674% (inactive),10.2,–,–
CN(Cc1ccccc1)c1nc2c(c(=O)[nH]c(=O)n2C)n1C,3.79% (inactive),-14.1,–,–
CCOc1ccccc1OCCCC(=O)Nc1nc2ccccc2[nH]1,–,–,–,inactive
COc1ccc(CC(=O)OCC(=O)N2N=C(c3ccccc3)CC2c2ccc(OC)cc2)cc1 (stereo not given),6.9% (inactive),9.3,–,–
Cc1ccccc1C(=O)NC1CCN(CC(=O)NCc2ccc(F)cc2)CC1,–,9.44,–,inactive
COc1cc2c(cc1OC)C(c1ccc(O)cc1)NCC2 (stereo not given),–,-6.35,–,inactive
CCC(C)NC(=O)[C@H]1N2C(=O)c3ccccc3C2SC1(C)C (stereo not given in full),-2.79% (inactive),25,–,–

# Reference: PubChem BioAssay AID2685 (National Center for Advancing Translational Sciences (NCATS), 2010)
